# Test results taken from article PMC5540273 (PLoS ONE, 2017).
# Experiments:
# Conditions in all cases: concentration: 1 μM, replicates: in singlicate; n = 1
# [1] = test system: MARK4
# [2] = test system: MAST1
# [3] = test system: T1, MEK1
# T1 construct: gene MAP2K1
# [4] = test system: T2, MEK2
# T2 construct: gene MAP2K2
# [5] = test system: T3, MEK3
# T3 construct: gene MAP2K3
# [6] = test system: T4, MEK4
# T4 construct: gene MAP2K4
# [7] = test system: T5, MEK5
# T5 construct: gene MAP2K5
# [8] = test system: T6, MEK6
# T6 construct: gene MAP2K6
# [9] = test system: MELK
# [10] = test system: MERTK
# 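Also: KINOMEscan kinase panel screen.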
SMILES,%Inh [1] [%],%Inh [2] [%],%Inh [3] [%],%Inh [4] [%],%Inh [5] [%],%Inh [6] [%],%Inh [7] [%],%Inh [8] [%],%Inh [9] [%],%Inh [10] [%]
CCC(=O)c1c(-c2ccccc2)c2cc(Cl)ccc2c(=O)n1Cc1ccc(C(=O)O)cc1,0,11,0,3,0,0,0,0,0,0
O=C(Nc1ccc2c(c1)OCO2)NC1CCN(c2ccnc(NCc3ccc(F)cc3)n2)CC1 [GSK1379859],20,0,0,0,6,0,8,0,100,26
O=C(Nc1n[nH]c2nc(-c3ccccc3)c(Cl)cc12)C1CC1 [SB-734909],25,12,11,0,45,24,50,0,0,0
CCS(=O)(=O)c1ccc(OC)c(Nc2ncc(-c3ccc(F)cc3)o2)c1.Cl [GW591947],0,0,0,0,0,6,18,0,0,28
CCn1c(-c2ccoc2)nc2cnccc21 [SB-733887],0,9,18,0,5,14,38,0,22,5
CCc1nc(-c2cccc(C)c2)c(-c2ccncc2)s1,0,0,2,48,23,0,34,0,0,0
COc1cc(Nc2nccc(N3CCC(NC(=O)C(C)c4ccc(Cl)cc4)C3)n2)cc(OC)c1OC (centres unmarked) [GSK1379757],11,0,0,0,0,5,59,0,6,0
COc1ccc(CNC(=O)NC2CCN(c3ccnc(Nc4ccc(F)cc4)n3)C2)cc1 (centres unmarked) [GSK1379706],3,53,29,21,0,28,25,12,21,39
CCc1ccc(-c2ccc3c(c2)-c2nn(C)cc2S(=O)(=O)N3C)cc1,16,0,53,18,17,0,27,0,0,0
CN1C(=O)C(Nc2ccccc2)=C(c2ccccc2)C1=O [SB-300079],12,100,19,34,25,18,41,0,0,0
COc1cc2ncn(-c3cc(OCCCc4ccccc4)c(C(N)=O)s3)c2cc1OC [GSK205189],0,0,0,0,0,0,96.8,0,0,0
COc1ccc(Nc2nccc(N3CCC(NS(=O)(=O)c4ccc(NC(C)=O)cc4)C3)n2)cc1 (centres unmarked) [GSK1379729],0,0,0,10,12,5,36,0,17,25
CCC(=O)c1c(-c2ccccc2)c2cc(Cl)ccc2c(=O)n1Cc1cc(S(C)(=O)=O)n(CCC(C)(C)O)n1,0,0,11,19,23,40,0,8,16,13
OCCCNc1nccc(-c2c(-c3cccc(C(F)(F)F)c3)nn3cc(C(F)(F)F)ccc23)n1 [GW630813],0,0,0,0,0,0,7,0,0,12
CCCC(=O)Nc1n[nH]c2ncc(-c3cccc4ccccc34)cc12 [SB-642057],0,0,4,8,0,0,12,0,33,0
COc1cc2nccc(Nc3ccc(OCc4ccc(NC(C)=O)cc4)cc3)c2cc1OC.Cl [GW440135],8,0,19,0,14,2,99.6,0,0,40
O=C1NC(=O)C(c2ccccc2)=C1Nc1cccc(O)c1 [SB-390534],0,33,16,14,10,12,29,0,4,9
CCn1c(-c2nonc2N)nc2ccccc21 [SB-693162/GW549034],0,5,30,25,47,48,18,0,15,0

SMILES,%Inh [1] [%],%Inh [2] [%],%Inh [3] [%],%Inh [4] [%],%Inh [5] [%],%Inh [6] [%],%Inh [7] [%],%Inh [8] [%],%Inh [9] [%],%Inh [10] [%]
Nc1ncnc2c1ncn2-c1cccc(F)c1 [SKF-97560],0,19,34,31,43,22,31,0,22,24
CN(C)c1cc(-c2ccc3c(N)n[nH]c3c2)nc(N)n1 [GSK2219329],1,0,0,0,0,0,13,8,0,21
COc1cc2ncn(-c3cc(OCc4ccncc4Br)c(C(N)=O)s3)c2cc1OC [GW854278],39,3,0,13,0,16,98.8,0,17,11
COc1cc2ncn(-c3cc(OCc4ccncc4)c(C(N)=O)s3)c2cc1OC [GSK336313],0,0,3,4,0,8,88,44,0,0
COc1cccc(C2=C(N(C)c3ccccc3)C(=O)NC2=O)c1 [SB-334865],1,0,0,0,0,4,6,0,0,18
COc1ccc(-c2coc3ccc(-c4nnc(SCc5cccc(C#N)c5)o4)cc23)cc1,13,31,4,13,0,38,21,16,11,0
CCC(=O)c1c(-c2ccccc2)c2cc(Cl)ccc2c(=O)n1Cc1cc(S(C)(=O)=O)n(CC(N)=O)n1,5,0,1,40,0,0,15,0,0,0
COC(=O)c1c(-c2ccccc2)c2cc(Br)ccc2c(=O)n1Cc1ccc(NC(=O)CCC(=O)O)cc1,4,29,0,3,11,10,10,21,7,3
COc1ccc(-n2cnc3c(N)ncnc32)cc1 [SKF-97236],19,0,0,0,11,29,56,0,0,35
Nc1nccc2scc(-c3ccc4c(c3)CCN4C(=O)Cc3ccccc3)c12 [GSK2576924],0,0,2,7,0,5,93.2,6,16,22
Nc1ncnc2c1ncn2-c1ccc(Cl)cc1 [AH2635],13,0,0,0,0,12,48,0,0,10
Cl.c1ccc(Cn2cnc3cc(Nc4ncnc5ccccc45)ccc32)cc1 [GW272142],0,0,0,0,0,8,56,0,13,10
CCC(=O)c1c(-c2ccccc2)c2cc(Cl)ccc2c(=O)n1Cc1cc(S(C)(=O)=O)n(CC(F)F)n1,0,0,1,12,0,18,0,0,0,0
Cc1ccc(-c2ccc3c(ccc4sc5c(c43)NC[C@@H](C)N=C5N(C)C)n2)cn1,0,0,0,0,0,0,0,2,0,0
C[C@@H]1CC[C@H](C(=O)NC2CCCCC2)CN1c1cc(-c2ccc3c(N)n[nH]c3c2)nc(N)n1 [GSK2291363],11,0,0,0,18,27,35,9,26,33
COC(=O)c1c(-c2ccccc2)c2cc(C)ccc2c(=O)n1Cc1ccccc1,0,0,0,0,0,0,0,10,0,0
COc1cc2ncn(-c3cc(OCc4ccc(S(C)(=O)=O)cc4)c(C(N)=O)s3)c2cc1OC [GW869979],0,5,30,25,28,6,81,0,8,0
